Test results taken from PubChem BioAssay (EPA / NIEHS).
Inconclusive results are not listed. Some structures have more than one record in an assay (separate samples or runs), and their calls can disagree. The source made the active and inactive calls. How the source made its calls, unless noted: active means hit-call score of the fitted dose curve at least 0.9, where 1 is the maximum; inactive means score below 0.9.

Legend:
[1] = read-out: Human Leukocyte Antigen - DR isotype (HLADR), HLA-DRA (gene 3122); assay: BSK_3C_HLADR: BioMAP Diversity Plus: 3C Assay for Human Leukocyte Antigen - DR isotype (HLADR) Biomarker Activity (AID 2283019); conditions: primary human endothelial cells (HUVEC); actives raise or lower the signal
Summary of the method: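 Endothelial cells from human umbilical vein are treated with test chemical; after 24 h, HLA-DR levels are measured by ELISA. Data are fitted in both directions using DMSO as the baseline.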

[2] = read-out: Interleukin-8 (IL8), CXCL8 (gene 3576); assay: BSK_3C_IL8: BioMAP Diversity Plus: 3C Assay for Interleukin-8 (IL8) Biomarker Activity (AID 2283020); conditions: primary human endothelial cells (HUVEC); actives raise or lower the signal
Summary of the method: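 IL-8 was measured by ELISA in HUVEC cultures 24 h after chemical dosing, with gain or loss of signal fitted relative to DMSO. Parallel SRB total-protein staining tracked overt cytotoxicity.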

[3] = read-out: Monokine induced gamma interferon (MIG), CXCL9 (gene 4283); assay: BSK_3C_MIG: BioMAP Diversity Plus: 3C Assay for Monokine induced gamma interferon (MIG) Biomarker Activity (AID 2283021); conditions: primary human endothelial cells (HUVEC); actives raise or lower the signal;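 on AC50: MIG protein level measured by immunoassay in the treated endothelial cultures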
Summary of the method: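 ELISA measurement of MIG in human umbilical vein endothelial cells 24 h after treatment. Cytotoxicity tracked by SRB staining in parallel cultures; gain or loss of signal fitted relative to DMSO.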

[4] = molecular target: human Vitamin D Receptor (VDR), VDR (gene 7421) (UniProt P11473); assay: ATG_VDR_TRANS: Attagene TRANS-FACTORIAL HepG2 Assay for human Vitamin D Receptor (VDR) (AID 2283022; active means hit-call score of the fitted dose curve at least 0.9, where 1 is the maximum)
Chain of human Vitamin D Receptor (VDR), VDR (gene 7421) (P11473 whole entry, looked up, the tested form may be a part): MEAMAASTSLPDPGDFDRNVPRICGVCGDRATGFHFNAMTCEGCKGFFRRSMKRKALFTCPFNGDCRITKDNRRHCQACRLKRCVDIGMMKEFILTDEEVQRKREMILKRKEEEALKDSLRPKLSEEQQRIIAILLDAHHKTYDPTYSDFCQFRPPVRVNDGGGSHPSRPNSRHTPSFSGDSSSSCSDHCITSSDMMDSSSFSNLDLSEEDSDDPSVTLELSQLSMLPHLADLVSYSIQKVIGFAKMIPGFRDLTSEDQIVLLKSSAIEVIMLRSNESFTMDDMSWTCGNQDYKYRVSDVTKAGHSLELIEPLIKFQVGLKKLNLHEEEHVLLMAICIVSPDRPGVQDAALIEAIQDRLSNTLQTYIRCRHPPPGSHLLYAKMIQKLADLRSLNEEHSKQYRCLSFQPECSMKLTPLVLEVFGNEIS
Summary of the method: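 Fluorescence of labelled reporter cDNA fragments, resolved by capillary electrophoresis, gives mRNA induction after 24 h treatment of HepG2 cells carrying transfected Gal4-fusion reporter units. Activity is fitted in the positive direction with DMSO as baseline.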

[5] = read-out: Matrix Metallopeptidase 1 (MMP1), MMP1 (gene 4312); assay: BSK_BE3C_MMP1: BioMAP Diversity Plus: BE3C Assay for Matrix Metallopeptidase 1 (MMP1) Biomarker Activity (AID 2283024); conditions: primary human bronchial epithelial cells; actives raise or lower the signal
Summary of the method: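 ELISA measurement of MMP-1 after 24 h compound exposure of primary human bronchial epithelial cells. Changes in either direction fitted relative to DMSO; parallel SRB staining checked overt cytotoxicity.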

[6] = BSK_3C_Vis: BioMAP Diversity Plus: 3C Assay for Morphology Visualization (AID 2283025); conditions: primary human endothelial cells (HUVEC);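 further: fitted both ways so gain or loss versus DMSO counts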;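 on AC50: light microscopy image of cell morphology used as background control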
Summary of the method: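 Light-microscopy visualization of HUVEC cultures at 24 h post-treatment, with DMSO as baseline for bidirectional fitting.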

[7] = read-out: Pselectin, SELP (gene 6403); assay: BSK_4H_Pselectin: BioMAP Diversity Plus: 4H Assay for Pselectin Biomarker Activity (AID 2283026); conditions: primary human endothelial cells (HUVEC); actives raise or lower the signal
Summary of the method: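 ELISA of surface P-selectin on HUVEC, 24 h after dosing, with parallel SRB staining (0.1% after 10% TCA fixation, 560 nm) for overt cytotoxicity. Activity fitted in both directions relative to DMSO.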

[8] = BSK_4H_SRB: Viability Assessment in the BioMAP Diversity Plus: 4H Assay (AID 2283027); conditions: primary human endothelial cells (HUVEC);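 further: cells exposed to compound for 24 h before staining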;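 on AC50: curves fitted both ways versus DMSO so AC50 may be loss or gain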
Summary of the method: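 Cytotoxicity read-out in primary human endothelial cells: after 24 h compound exposure, cells were TCA-fixed (10%), stained with 0.1% SRB and absorbance taken at 560 nm. Values fitted in both directions relative to DMSO.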

[9] = read-out: Urokinase-type plasminogen activator receptor (uPAR), PLAUR (gene 5329); assay: BSK_4H_uPAR: BioMAP Diversity Plus: 4H Assay for Urokinase-type plasminogen activator receptor (uPAR) Biomarker Activity (AID 2283030); conditions: primary human endothelial cells (HUVEC); actives raise or lower the signal
Summary of the method: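 Chemicals are dosed onto human vascular endothelial primary cells (umbilical vein). After 24 h, uPAR is read by ELISA. Gain or loss of signal is fitted relative to DMSO.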

[10] = read-out: Vascular endothelial growth factor receptor 2 (Homo sapiens) (UniProt P35968); assay: BSK_4H_VEGFRII: BioMAP Diversity Plus: 4H Assay for Vascular endothelial growth factor receptor 2 (VEGFR2) Biomarker Activity (AID 2283031); conditions: primary human endothelial cells (HUVEC); actives raise or lower the signal;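 on AC50: cell-surface VEGFR2 protein level quantified by ELISA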
Summary of the method: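 VEGFRII levels on human vascular endothelial primary cells were determined by ELISA at 24 hours post-dosing, with gain- or loss-of-signal fitted against DMSO controls.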

[11] = read-out: Human Leukocyte Antigen - DR isotype (HLADR), HLA-DRA (gene 3122); assay: BSK_BE3C_HLADR: BioMAP Diversity Plus: BE3C Assay for Human Leukocyte Antigen - DR isotype (HLADR) Biomarker Activity (AID 2283032); conditions: primary human bronchial epithelial cells; actives raise or lower the signal
Summary of the method: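 Cell-surface HLA-DR ELISA readout at 24 h after dosing in the BE3C primary human lung bronchial epithelial system; gain or loss of signal against DMSO, with parallel sulforhodamine B staining of total protein for overt cytotoxicity.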

[12] = read-out: Vascular cell adhesion molecule 1 (VCAM1), VCAM1 (gene 7412); assay: BSK_4H_VCAM1: BioMAP Diversity Plus: 4H Assay for Vascular cell adhesion molecule 1 (VCAM1) Biomarker Activity (AID 2283033); conditions: primary human endothelial cells (HUVEC); actives raise or lower the signal
Summary of the method: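 VCAM-1 ELISA read 24 h after chemical dosing of HUVEC in the BioMAP 4H system, with gain or loss of signal fitted relative to DMSO. Parallel SRB staining (560 nm) checked overt cytotoxicity.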

[13] = read-out: Interferon-gamma inducible Protein 10 (IP10), CXCL10 (gene 3627); assay: BSK_BE3C_IP10: BioMAP Diversity Plus: BE3C Assay for Interferon-gamma inducible Protein 10 (IP10) Biomarker Activity (AID 2283034); conditions: primary human bronchial epithelial cells; actives raise or lower the signal
Summary of the method: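 IP-10 quantified by ELISA in human primary bronchial epithelial cell cultures at 24 hours post-dosing. Gain or loss of signal fitted relative to DMSO; parallel SRB staining assessed overt cytotoxicity.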

[14] = read-out: Monokine induced gamma interferon (MIG), CXCL9 (gene 4283); assay: BSK_BE3C_MIG: BioMAP Diversity Plus: BE3C Assay for Monokine induced gamma interferon (MIG) Biomarker Activity (AID 2283035); conditions: primary human bronchial epithelial cells; actives raise or lower the signal
Summary of the method: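 ELISA quantified MIG after 24 h exposure of primary bronchial epithelial cultures, analysed in both directions relative to DMSO. Cytotoxicity tracked in parallel cultures by sulforhodamine B staining.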

[15] = read-out: Transforming growth factor beta 1 (TGFb1), TGFB1 (gene 7040); assay: BSK_BE3C_TGFb1: BioMAP Diversity Plus: BE3C Assay for Transforming growth factor beta 1 (TGFb1) Biomarker Activity (AID 2283036); conditions: primary human bronchial epithelial cells; actives raise or lower the signal
Summary of the method: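 ELISA readout of TGF-b1 from human lung bronchial epithelial primary cells, taken 24 h post-treatment. Gain or loss of signal fitted relative to DMSO baseline, with parallel SRB staining for overt cytotoxicity.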

[16] = read-out: Plasminogen activator inhibitor-1 (PAI1), SERPINE1 (gene 5054); assay: BSK_BE3C_PAI1: BioMAP Diversity Plus: BE3C Assay for Plasminogen activator inhibitor-1 (PAI1) Biomarker Activity (AID 2283037); conditions: primary human bronchial epithelial cells; actives raise or lower the signal
Summary of the method: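 PAI-1 was measured by ELISA in human primary bronchial epithelial cultures 24 h after chemical dosing, with cytotoxicity checked by SRB total-protein staining in parallel cultures. Activity was fitted in both directions relative to DMSO.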

[17] = read-out: urokinase plasminogen activator (uPA), PLAU (gene 5328); assay: BSK_BE3C_uPA: BioMAP Diversity Plus: BE3C Assay for urokinase plasminogen activator (uPA) Biomarker Activity (AID 2283038); conditions: primary human bronchial epithelial cells; actives raise or lower the signal
Summary of the method: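 Measured by ELISA: uPA from human primary bronchial epithelial cells 24 h after chemical treatment. Values derive from bidirectional curve fitting with DMSO serving as negative control. Total protein by SRB staining in parallel wells flagged overt cytotoxicity.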

[18] = BSK_3C_SRB: Viability Assessment in the BioMAP Diversity Plus: 3C Assay (AID 2283023); conditions: primary human endothelial cells (HUVEC);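 further: fitted both ways against DMSO so a hit may be signal rise or drop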
Summary of the method: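 Cells were dosed with chemical, cultured 24 h, fixed with 10% TCA, stained with 0.1% SRB and read at 560 nm. Human umbilical vein endothelium was used; DMSO served as negative control and baseline.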

[19] = BSK_BE3C_SRB: Viability Assessment in the BioMAP Diversity Plus: BE3C Assay (AID 2283028); conditions: primary human bronchial epithelial cells
Summary of the method: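 Overt cytotoxicity was assessed as total protein in confluent human primary bronchial epithelial cultures 24 h after chemical addition, using 0.1% sulforhodamine B staining read at 560 nm.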

[20] = read-out: Thrombomodulin, THBD (gene 7056); assay: BSK_3C_Thrombomodulin: BioMAP Diversity Plus: 3C Assay for Thrombomodulin Biomarker Activity (AID 2283029); conditions: primary human endothelial cells (HUVEC); actives raise or lower the signal
Summary of the method: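 ELISA measurement of thrombomodulin on HUVEC surface 24 h after chemical dosing; activity fitted in both directions relative to DMSO vehicle.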

Measured: AC50

CCOP(=S)(OCC)SCn1nnc2ccccc2c1=O
active: [1] 33.7 µM
not listed: [18] | [19] | [20]
inactive: all other assays above

ClC1=C(Cl)C2(Cl)C3C(Cl)C(Cl)CC3C1(Cl)C2(Cl)Cl (configuration not stated)
inactive: [4] | [19] | [17]
active: [1] 17.5 µM | [2] 35.6 µM | [3] 35.6 µM | [18] 29.8 µM | [5] 14.4 µM | [6] 37.3 µM | [8] 29.6 µM | [9] 38 µM | [10] 30.3 µM | [11] 15.2 µM | [12] 27.3 µM | [13] 34.9 µM | [14] 30.6 µM | [15] 9.17 µM | [16] 36.1 µM

CCOP(=S)(NC(C)C)Oc1ccccc1C(=O)OC(C)C (configuration not stated)
not listed: [5]
inactive: all other assays above

CCCCCCCc1ccc(O)cc1
active: [1] 25.3 µM | [2] 38.1 µM | [3] 38.4 µM | [5] 37.5 µM | [6] 22.3 µM | [8] 36.1 µM | [9] 38.4 µM | [11] 32.1 µM | [12] 35.1 µM | [13] 35 µM | [14] 37.6 µM | [15] 37.3 µM | [16] 39.3 µM | [17] 39.1 µM
inactive: [4] | [10]

CCOP(=S)(OCC)SCS(=O)(=O)CC
inactive: all assays above

c1ccc2c(c1)sc1ccccc12
not listed: [5] | [20]
inactive: all other assays above

CCOC(=O)c1ccccc1C(=O)OCC
not listed: [5] | [7] | [19]
inactive: all other assays above

O=C(O)C(F)(F)OC(F)(F)C(F)(F)OC(F)(F)C(=O)O
not listed: [5] | [6] | [7] | [15] | [19]
inactive: all other assays above

CCC1(c2ccccc2)C(=O)N=C(O)NC1=O (configuration not stated)
not listed: [5] | [19]
inactive: all other assays above

CCOP(=S)(Oc1ccc([N+](=O)[O-])cc1)c1ccccc1 (configuration not stated)
active: [12] 8.86 µM
not listed: [18] | [19]
inactive: all other assays above

O=C(O)C(F)(OC(F)(F)C(F)(F)C(F)(F)F)C(F)(F)F (configuration not stated)
inactive: [1] | [2] | [3] | [4] | [18] | [7] | [8] | [19] | [9] | [10] | [11] | [12] | [13] | [14] | [16] | [17]
active: [2] 5.95 µM | [16] 0.22 µM

c1nc[nH]n1
not listed: [7] | [20]
inactive: all other assays above

Cc1cccc(N)c1
not listed: [10]
inactive: all other assays above

Cc1ccc([N+](=O)[O-])cc1C
not listed: [7] | [18] | [19] | [20]
inactive: all other assays above
